The structures appear in SMILES notation. Several values for one entry are separate records, joined by “and”; a condition that tells them apart may be missing. Identical values can stand only once. About 83,000 compounds went through this panel and 20% of them were active in at least one assay; those are over-represented in the sample as a whole.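 Cells were grown in 96-well plates and exposed to the test compound at a single concentration for 48 hours; results are reported as percent growth, with values below 10 considered active.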 A number with no mark means an inactive call. Activity calls are given as the source filed them.

For this test, the system named is MDA-MB-468 breast. Kind of test: NCI-60 one-dose screen, 48 h (100 = growth as untreated, 0 = no growth, -100 = all killed). Particulars: 10 µM unless noted.
Consider `c1ccc(Nc2nc3c(s2)CCc2c[nH]cc2-3)nc1`, for which the growth is 83.6%.

On to `CCC(=O)c1cc([N+](=O)[O-])c(Br)s1`, for which the growth was 74.6%.

Regarding `CCOC(=O)n1cc(-c2nonc2-c2cn(C)c3ncccc23)c2cc(F)ccc21`, the growth is -7.17% (active).

On to `CCCCSC1=C(Cl)CN(c2ccccc2)C1=O`, for which the growth is 84.6%.

`Fc1ccc(C(c2ccc(F)cc2)C(Cl)Cl)cc1`: the growth is 104%.

For `NC(=O)N/N=C/c1ccc(Br)o1`, the growth was 109%.

For `CNC(=O)c1cc(-n2ccc3cc(NC(=O)c4ccc(N5CCOCC5)c(C(F)(F)F)c4)ccc32)ccn1`, the growth was 71.6%.

`COc1ccc(S(=O)(=O)Nc2ccc(OCc3nnc(-c4ccc(Cl)cc4)o3)c(F)c2)cc1`: the growth was 15.2%.

Consider `CC1=C(C(=O)/C=C/c2c[nH]c3ccccc23)C(c2ccccc2)NC(=S)N1` (stereo not given), for which the growth was 102%.

For `CCCCNC(=O)NS(=O)(=O)c1ccc(N2N=C(c3ccc(C)cc3C)CC2c2ccc(N(C)C)cc2)cc1` (stereo not given), the growth was 60%.

With `NC(N)=Nc1ccc(Oc2cccc(Nc3ccc(Cl)c(C(F)(F)F)c3)c2)cc1`, the growth was 4.84% (active).

`CC(C)=CCc1c(O)c(CC=C(C)C)c2c(c1O)C(=O)C1=C[C@@H]3C[C@H]4C(C)(C)O[C@@](C/C=C(\C)C(=O)O)(C3=O)[C@@]14O2`: the growth is -45.1% (active).

Regarding `CCOC(=O)/C=C/c1ccc(C(=O)OCC)[nH]1`, the growth was 53.5%.

For the molecule `Cc1nn(-c2ccc(-c3ccc(OC(F)(F)F)cc3)cc2)c2nc(-c3ccccc3)nc(N)c12`, the growth was 82.6%.

Regarding `O=C(Nc1ccc(-n2cc(-c3ccncc3)c(-c3ccc(O)c(Cl)c3)n2)cc1)c1ccc(Cl)c(C(F)(F)F)c1`, the growth was 27.5%.

As to `O=C(O)CN1C(=O)c2cccc3cccc(c23)C1=O`, the growth was 95.7%.

With `Cc1ccc2[nH]c(=O)c3c(c2c1)Oc1ncn2nc(-c4ccco4)nc2c1C3c1ccc(Cl)cc1` (stereo not given), the growth was 96.4%.

Turning to `CC(C)OCC1CO1` (stereo not given), the growth is 108%.

For the molecule `Cc1cc(NCC(=O)Nc2ccc(-c3nc4ccccc4s3)cc2)no1`, the growth was -46.7% (active).

In the case of `Cn1cc(-c2noc(C(=O)c3cn(C)c4ncccc34)n2)c2ccccc21`, the growth was -9.42% (active).

On to `CCOS(=O)(=O)c1c(C(C)C)cc(C(C)C)cc1C(C)C`, for which the growth is 102%.

For `CC1(C)CC[C@]2(C(=O)Nc3ccccn3)CC[C@]3(C)C(=CC[C@@H]4[C@@]5(C)C/C(=C/c6ccncc6)C(=O)C(C)(C)[C@@H]5CC[C@]43C)[C@@H]2C1`, the growth is 19.2%.

With `N#CSc1c[nH]c2ccc(/C=C/C(=O)/C=C(/C=C/c3ccc4[nH]cc(SC#N)c4c3)OB(F)F)cc12`, the growth is -49% (active).

For `CCOC(=O)c1c(C)[nH]c(C(=O)CCC(=O)OC)c1C`, the growth was 114%.

As for `CN(C)CCCNc1nc(-c2cccc(C(Cl)(Cl)Cl)c2)nc(C(Cl)(Cl)Cl)n1`, the growth was 114%.

As to `COc1ccc(OC)c2c1[nH]c(=O)c1c3ccccc3cn21`, the growth is -23.3% (active).

As for `Clc1nn2c(Cn3cnc4c(NCc5ccccc5)ncnc43)nnc2c2ccccc12`, the growth was 35.3%.

In the case of `CC(=O)NCCCS(=O)(=O)O`, the growth was 113%.

For `CCCOCC(O)CNCCN` (stereo not given), the growth was 106%.

For `OCc1ccccc1F`, the growth was 72.9%.

For the molecule `CCOC(=O)c1ccc(-c2ccc3cc(OC)ccc3c2)nc1C`, the growth was 119%.

Consider `COc1cc(C(=O)NC(=S)Nc2ccc3ccccc3c2)cc(OC)c1OC`, for which the growth is 95.5%.

`O=C(/C=C/c1ccccc1)N(C1CCCCC1)C1CCCCC1`: the growth was 72.4%.

On to `O=C1c2cc3c(cc2-c2c1c1ccc(F)cc1c(=O)n2C[C@H](O)[C@@H](O)[C@H](O)CO)OCO3`, for which the growth was -45.2% (active).

Regarding `CCOC(=O)c1c(NC(=O)c2ccccc2)sc2c3c(ccc12)OCN(C)C3`, the growth is -73.7% (active).

On to `CN1CCN(Cc2ccc(NC(=O)c3cncc(C#Cc4cnc5ccc(O[C@@H]6CCOC6)nn45)c3)cc2C(F)(F)F)CC1`, for which the growth was -72.6% (active).

Take `Cc1ncc(C(=O)Nc2ccc(CN3CCN(C)CC3)c(C(F)(F)F)c2)cc1C#Cc1c(N)ncc2ccc(F)cc12`: the growth was 48.2%.

For the molecule `COc1ccccc1OC(=O)Oc1ccccc1OC`, the growth was 106% and 119%.

As to `Cc1[nH]cnc1/C=C1\SC(N2CCCCC2)=NC1=O`, the growth is 101%.

`CCOC(=O)c1c(N)sc2cc(O)ccc12`: the growth was 131%.
